In PubChem BioAssay AID1159580 (chemical genetic matrix, 2015):
In all, about 5,500 compounds went through this assay and about 2,000 (36%) were called active. About 18% were inconclusive and are not listed. No stated cut-off is given here; in the data, active means normalized growth mostly below about 0.91 (no sharp cut-off); inconclusive means no clear call, values can overlap the other calls; inactive means mostly above about 0.92. This is one part of the list.

Test: chemical genetic growth profiling, strain panel (AID 1159580);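 further: tested at 20 µM; growth read once vehicle control cultures reached saturation at 30 °C; 1 = growth at the plate median or of vehicle wells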
Details: S. cerevisiae deletion strains, growth OD

Measured: normalized growth

S=C(Nc1ccc(Cl)cc1Cl)N(c1cccc(Cl)c1)c1nc2ccccc2s1
inactive: locus YAR019C, strain CDC15, stronger effect = lower value 0.956 | locus YBL105C, strain PKC1, stronger effect = lower value 0.96 | locus YBR135W, strain CKS1, stronger effect = lower value 0.951 | locus YBR136W, strain MEC1, stronger effect = lower value 0.962 | locus YBR160W, strain CDC28, stronger effect = lower value 0.964 | locus YDL017W, strain CDC7, stronger effect = lower value 0.96 | locus YDL028C, strain MPS1, stronger effect = lower value 0.963 | locus YDL101C, strain DUN1, stronger effect = lower value 0.987 | locus YDL108W, strain KIN28, stronger effect = lower value 0.955 | locus YDL132W, strain cdc53, stronger effect = lower value 0.967 | locus YDL214C, strain PRR2, stronger effect = lower value 0.821 | locus YDR052C, strain DBF4, stronger effect = lower value 0.964 | locus YDR054C, strain cdc34, stronger effect = lower value 0.955 | locus YDR226W, strain ADK1, stronger effect = lower value 0.954 | locus YDR477W, strain SNF1, stronger effect = lower value 0.778 | locus YER123W, strain YCK3, stronger effect = lower value 0.778 | locus YER133W, strain GLC7, stronger effect = lower value 0.765 | locus YFL009W, strain cdc4, stronger effect = lower value 0.951 | locus YFL029C, strain CAK1, stronger effect = lower value 0.962 | locus YFR003C, strain YPI1, stronger effect = lower value 0.961 | locus YFR019W, strain FAB1, stronger effect = lower value 0.878 | locus YFR028C, strain CDC14, stronger effect = lower value 0.949 | locus YGR040W, strain KSS1, stronger effect = lower value 0.785 | locus YGR052W, strain FMP48, stronger effect = lower value 0.846 | locus YGR092W, strain DBF2, stronger effect = lower value 0.598 | locus YHR079C, strain IRE1, stronger effect = lower value 0.779 | locus YHR082C, strain KSP1, stronger effect = lower value 0.871 | locus YHR205W, strain SCH9, stronger effect = lower value 0.778 | locus YIL147C, strain SLN1, stronger effect = lower value 0.963 | locus YJL095W, strain BCK1, stronger effect = lower value 0.75 | locus YJL128C, strain PBS2, stronger effect = lower value 0.933 | locus YJL157C, strain FAR1, stronger effect = lower value 0.794 | locus YJR016C, strain ILV3, stronger effect = lower value 0.955 | locus YJR066W, strain TOR1 (second series), stronger effect = lower value 0.714 | locus YJR066W, strain TOR1, stronger effect = lower value 0.777 | locus YKL048C, strain ELM1, stronger effect = lower value 0.885 | locus YKL067W, strain YNK1, stronger effect = lower value 0.835 | locus YKL101W, strain HSL1, stronger effect = lower value 0.823 | locus YKL193C, strain SDS22, stronger effect = lower value 0.957 | locus YKL203C, strain TOR2, stronger effect = lower value 0.849 | locus YLR133W, strain CKI1, stronger effect = lower value 0.783 | locus YLR403W, strain SFP1, stronger effect = lower value 0.664 | locus YML070W, strain DAK1, stronger effect = lower value 0.795 | locus YMR001C, strain CDC5, stronger effect = lower value 0.951 | locus YMR205C, strain PFK2 (second series), stronger effect = lower value 0.82 | locus YMR277W, strain FCP1, stronger effect = lower value 0.95 | locus YNL006W, strain LST8, stronger effect = lower value 0.955 | locus YNL020C, strain ARK1, stronger effect = lower value 0.763 | locus YNL161W, strain CBK1, stronger effect = lower value 0.949 | locus YNL183C, strain NPR1, stronger effect = lower value 0.817 | locus YNL207W, strain RIO2, stronger effect = lower value 0.955 | locus YNL222W, strain SSU72, stronger effect = lower value 0.963 | locus YNL307C, strain MCK1 (second series), stronger effect = lower value 0.784 | locus YOL078W, strain AVO1, stronger effect = lower value 0.957 | locus YOL136C, strain PFK27, stronger effect = lower value 0.816 | locus YOR061W, strain CKA2, stronger effect = lower value 0.712 | locus YOR119C, strain RIO1, stronger effect = lower value 0.811 | locus YOR231W, strain MKK1, stronger effect = lower value 0.809 | locus YOR329C, strain SCD5, stronger effect = lower value 0.962 | locus YPL031C, strain PHO85, stronger effect = lower value 0.734 | locus YPL153C, strain RAD53, stronger effect = lower value 0.811 | locus YPL204W, strain HRR25, stronger effect = lower value 0.719 | locus YPL209C, strain IPL1, stronger effect = lower value 0.96 | locus YPR025C, strain CCL1, stronger effect = lower value 0.961 | locus YPR106W, strain ISR1, stronger effect = lower value 0.961 | locus YPR111W, strain DBF20, stronger effect = lower value 0.949 | strain NNK1, stronger effect = lower value 0.951 | strain TSCII, stronger effect = lower value 0.954
active: locus YHR030C, strain SLT2, stronger effect = lower value 0.674 | locus YLR113W, strain HOG1, stronger effect = lower value 0.743 | locus YPL256C, strain CLN2, stronger effect = lower value 0.791
